# An excerpt weighted towards active compounds, which were near 14% of everything screened.
# HSD17B inh: inhibitors of human HSD17B10 dehydrogenase; recombinant HSD17B10, NADH fluorescence kinetic; AID 893; Q99714; actives 7.6% (n = 75,000); Potency, µM (highest dose often 57.1 µM), usual class: inhibitors;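 further: the protocol describes HADH2 (HSD17B10) and not the HSD17B4 of the title; nearly all actives have a fitted effect of over 70% in size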
#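 Activity followed as NADH fluorescence increase (ex 360, em 450 nm) every 30 seconds for 4 min, using final 90 uM beta-hydroxybutyryl CoA and 1 mM NAD+. Recombinant His-tagged enzyme, 20 nM, pH 9.0 Tris buffer, 15 min compound preincubation.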
# AID923: qHTS Assay for Allosteric/Competitive Inhibitors of Caspase-1: Spectroscopic Profiling in AFC Spectral Region; compound fluorescence, AFC spectral region (405/520 nm); Potency, µM (highest dose often 57.5 µM), most hits filed as activators; actives 1.1% (n = 75,000)
#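 Compound autofluorescence profiled at 405 nm ex/520 nm em during kinetic caspase 1 run (50 nM enzyme, 5 uM Ac-WEHD-AFC, HEPES pH 7.5, 10 mM DTT). Titration up to 57 uM; baseline from regression intercept, normalized to AFC standard curve.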
# HADH2 inh: HADH2 (human) dehydrogenase inhibition; recombinant HADH2, NADH fluorescence, beta-hydroxybutyryl-CoA; Potency, µM (top dose mostly 57.1 µM), most hits filed as inhibitors; actives 3.4% (n = 73,000); further: nearly all actives have a fitted effect of over 60% in size
# Target sequence (Q99714 whole entry, looked up, one chain of several): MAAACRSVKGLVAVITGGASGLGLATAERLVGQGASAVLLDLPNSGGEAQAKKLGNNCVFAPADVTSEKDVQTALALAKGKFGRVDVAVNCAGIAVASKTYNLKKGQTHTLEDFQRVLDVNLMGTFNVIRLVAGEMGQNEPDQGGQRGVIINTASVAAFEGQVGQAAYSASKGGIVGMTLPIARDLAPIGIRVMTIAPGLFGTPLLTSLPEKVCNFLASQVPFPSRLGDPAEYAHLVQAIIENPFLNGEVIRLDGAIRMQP
#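 NADH fluorescence (ex 360/em 450 nm) read every 30 s for 4 min; activity taken as last-minus-first time point difference. Enzyme 20 nM, NAD+ 1 mM, beta-hydroxybutyryl-CoA 90 uM, pH 9.0 Tris buffer.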
# CRE Fsk mod: CRE-bla signaling modulation under forskolin stimulation; CHO CRE-bla reporter (cAMP response element driving beta-lactamase), forskolin EC10, beta-lactamase ratio; actives 2.5% (n = 71,000); Potency, µM (series often up to 38.2 µM), actives largely listed as activators; active means well fitted activation curve with a large enough effect in the signal ratio, with a control signal flat, not every such curve was filed as active; inconclusive means small, poorly fitted or top-dose-only effect, or effect the other way, or a change in a side signal; the % refers to the signal ratio
#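 Modulation of forskolin-driven signalling is measured in CHO cells carrying a CRE-controlled beta-lactamase reporter. Cells are stimulated with EC10 NKH 477 in the presence of titrated compound for 3 h at 37 °C, then loaded with CCF4 for 2 h at room temperature.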
# 4MU fluor: 4-MU region autofluorescence; compound autofluorescence, 340/450 nm, 4-MU equivalents; hits give high values; max dye-equivalent concentration, M; actives 11% (n = 59,000); in the data active means max dye-equivalent concentration above about 10 nM; inconclusive means mostly about 1.1 nM to 9.6 nM
#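 Intrinsic fluorescence at 340/450 nm (ex/em) was read after 15 min at room temperature in pH 8.0, 100 mM Tris. Each compound concentration expressed as 4-MU-equivalent concentration from a six-point 4-MU standard series on each plate.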
# A350 autofl: compound fluoresces in the Alexa 350 spectral region; actives 11% (n = 59,000); Compound autofluorescence, 340/450 nm, Alexa 350 dye-equivalents; hits give high values; max dye-equivalent concentration, M; in the data active means max dye-equivalent concentration above about 10 nM; inconclusive means mostly about 1.1 nM to 9.6 nM
# A number is an active result; - = inactive; ? = inconclusive; . = no result given; ! = a repeat was not active; [ ] = remark or other dose. Unless noted, the call rests on the fitted dose curve; in most records, active means well fitted curve in the direction sought with a large enough effect; inconclusive means small, poorly fitted or top-dose-only effect, or another doubt; inactive means no such curve, though single readings can be large; an effect the other way counts as inactive or inconclusive.
SMILES,HSD17B inh,AID923,HADH2 inh,CRE Fsk mod,4MU fluor,A350 autofl
Cc1cc(NC(=O)CCC(=O)N(CC(=O)NC2CCCC2)Cc2ccccc2Cl)no1,-,-,-,-,-,-
O=C(CN1C(=O)CCS(=O)(=O)c2ccccc21)Nc1cccc(F)c1,-,-,-,-,?,?
Cc1cc(C)n(-c2nc(SCC(=O)NCC3CCCO3)c3c4c(sc3n2)CCCC4)n1 (stereo unspecified),-,-,-,-,-,-
Cc1cc(C)n(-c2nc(NCC(C)O)c3c4c(sc3n2)CCCC4)n1 (stereo unspecified),?,-,-,?,4.5e-08M,6.1e-08M
CCn1c(=O)cc(SCC(=O)N2CCCCC2)c2ccccc21,25µM,-,-,?,-,?
Cc1cc(C)c(O)c(Cc2cccc(Cc3cc(C)cc(C)c3O)c2O)c1,-[11.4 µM],-[11.5 µM],-[11.4 µM],-[7.6 µM],-,-
c1ccc(-n2ncc3c(NCc4ccccn4)ncnc32)cc1,31.6µM,-,-,?,-,-
COc1nc(-c2ccccc2)ccc1-c1noc(-c2ccc(F)cc2)n1,-,-,6.31µM,-,?,?
COC(=O)[C@@]1(Cc2ccc(OC)cc2)[C@H]2c3cc(C(=O)N4CCCC4)n(CCO)c3C[C@H]2CN1C(=O)c1ccccc1,-,-,-,?,.,.
O=C(CCCCCN1C(=O)c2ccccc2C1=O)NCCc1nc2ccccc2[nH]1,-,-,-,-,-,-
CCC(NC(=O)c1ccccc1O)c1ccccc1 (stereo unspecified),?,-,25.1µM,-,1.25e-08M,1.22e-08M
Cc1ccc(C)c(C(=O)CC2(O)C(=O)N(C)c3ccccc32)c1 (stereo unspecified),-,-,-[11.4 µM],?,.,.
Cc1ccc2cc(CCNC(=O)C3CCCC3)c(=O)[nH]c2c1,-,-,-,-,.,.
COc1ccccc1-c1ccc2ncnc(NCc3cccnc3)c2c1,?,-,?,?,-,-
CCOC(=O)c1[nH]c2ccccc2c1N=CN(CC)CC,.,.,.,.,1.3e-08M,1.6e-08M
Cc1cc(C)n(-c2nc(NCCO)c3c4c(sc3n2)CCCC4)n1,-,-,-,?,3.9e-08M,5.3e-08M
COc1ccc(OC)c(Nc2ncnc3c2cnn3-c2cccc(C)c2)c1,-,-,31.6µM,?,5.89e-08M,6.39e-08M
CCCC(=O)Nc1c(C(=O)OCC)[nH]c2ccccc12,?,-,-,-,.,.
Cc1c(NC(=O)C(C#N)=C2CCCCC2)c(=O)n(-c2ccccc2)n1C,-,-,-,-,-,-
c1nc(N2CCNCC2)c2sc3nc(N4CCOCC4)c4c(c3c2n1)CCC4,-,-,-,-,?,?
CCOC(=O)c1sc2nc(N3CCCC3)c3c(c2c1N)CC(C)(C)OC3,13µM,-,?,?,5.9e-08M,6.1e-08M
COc1ccccc1OCCNC(=O)c1ccccc1C,-,-,-,-,-,-
Cc1ccc(N2CC(C(N)=O)CC2=O)cc1 (stereo unspecified),-,-,-,-,-,-
O=c1cc(-c2ccccc2)[nH]c2ccccc12,?,-,-,?,-,-
O=C1CCCC2=C1C(c1ccncc1)c1c(nc(SCc3ccccc3)[nH]c1=O)N2 (stereo unspecified),?,-,-,-,1.4e-07M,1.5e-07M
SMILES,HSD17B inh,AID923,HADH2 inh,CRE Fsk mod,4MU fluor,A350 autofl
Cc1[nH]nc2c1C(=O)CCC2,-,-,-,-,-,-
Cc1ccc(CNC(=O)CN2CCN(Cc3ccc(C)cc3)C2=O)cc1,-,-,-,?,-,-
Cn1c(=O)c2c(ncn2CC(=O)N(Cc2ccccc2)c2ccccn2)n(C)c1=O,-,-,-,-,-,-
COc1ccccc1NC(=O)C1C2C=CC(O2)C1C(=O)O (stereo unspecified),-,-,-,-,-,-
CN1CC=C2C(C#N)=C(N)C(C#N)(C#N)[C@H](c3cccc(Cl)c3)C2C1 (stereo partly specified),.,.,.,.,3.77e-07M,4.38e-07M
Cc1ccc(C2NC(=O)NC(O)(C(F)(F)F)C2C(=O)c2cccs2)o1 (stereo unspecified),-,-,-,-,-,-
COc1cc(C2Nc3ccccc3C(=O)N2c2ccccc2OC)ccc1O (stereo unspecified),25µM,-,?,-,4e-07M,3.5e-07M
CCCCNc1cc(NC(C)=O)cc2cc(OC)c(OC)cc12,?,-,32µM,?,.,.
CCOC(=O)c1c(C)oc2ccc(O)c(CN(C)C)c12,-,-,-,-,-,-
Cc1cc(Nc2ccccc2F)n2nc(C)nc2n1,-,-,-,?,.,.
COc1ccc(C2C3=C(CCCC3=O)Nc3nc(C(F)(F)F)nn32)c(OC)c1OC (stereo unspecified),?,-,-,?,2.8e-08M,2.5e-08M
Cc1ccc(Cl)cc1NC(=O)CC(O)(C(F)(F)F)C(F)(F)F,-,-,-,-,-,-
CN1CCN(C(=O)c2cnn(-c3ccccc3)c2NC(=O)c2ccccc2F)CC1,-,-,-,-,-,-
COc1cccc(-c2ccc3ncnc(NCc4ccccc4)c3c2)c1,25µM,-,?,-,-,-
Cc1nnc2ccc(N3CCCC3)nn12,-,-,-,-,-,-
Cc1ccc2c(c1)c1cccc3c1n2CCN3CCC(N)=O,32µM,-,?,?,.,.
COc1ccc(Br)cc1CNC(=O)C1CCCN(c2nc3ccccc3o2)C1 (stereo unspecified),-,-,-,?,-,-
Cc1c(C(=O)O)oc2ccc(S(=O)(=O)N3CCCCC3C(=O)O)cc12 (stereo unspecified),-,-,-,-,.,.
CCOC(=O)c1c(C)n(C)c2ccc(OCC(O)CN3C(=O)c4ccccc4S3(=O)=O)cc12 (stereo unspecified),-,-,-,2µM,-,-
CCCn1c(SCC(=O)N2CCCc3ccccc32)nnc1-c1ccco1,-,-,-,?,-,-
COC(=O)c1cc2c(C)nn(-c3ccccc3)c2s1,31.6µM,-,-,?,?,?
Cc1ncc(CO)c(CO)c1O,?,-,-,?,1.2e-08M,1.6e-08M
COC(=O)[C@@]1(Cc2ccc(F)cc2)[C@H]2c3cc(C(=O)N(C)C)n(CCc4ccc(O)c(O)c4)c3C[C@H]2CN1C(=O)c1ccccc1,32µM,-,16µM,?,.,.
CCOC(=O)Cc1nnc(NC(=O)CSc2nnc3c4ccccc4n(C)c3n2)s1,-,-,?,3.2µM,.,.
COC(=O)c1ccc(C(=O)OC)c(NC(=O)COC(=O)C23CC4CC(CC(O)(C4)C2)C3)c1,-,-,-,?,-,-
CC(C)(C)c1cc(C(F)(F)F)nc(SCCCNC(=O)c2ccco2)n1,-,-,-,?,-,-
